Source: PubChem (several laboratories)
Y pestis TopoI – Yersinia pestis topoisomerase I inhibitors, primary screen, biochemical, cleavage product accumulation, plate reader, single point | DNA topoisomerase I (Yersinia pestis CO92) | Y. pestis Topo-I cleavage product accumulation | activity, % at 10 µM | 360,000 tested, 0.064% active; in the data active means activity above about 50%, passing the limit was not always enough
PrPC TRFRET – inhibitors of human cell surface prion protein PrPC, primary screen, cell-based, TR-FRET. Major prion protein (Homo sapiens), P04156. TR-FRET read-out. inhibition, % at 13.8 µM. 370,000 tested, 0.43% active. AID 720596, 2013; in the data active means inhibition above about 24%; further: 0% = median of the test wells and 100% = reference compound wells
GDH-TPI counter – GDH-TPI coupling enzyme inhibitors, primary screen, artefact control for M. tuberculosis FBA inhibitor project, biochemical, absorbance, full deck; 360,000 tested, 1.2% active; AID 588335, 2011; inhibition, % at 4.8 µM; GDH-TPI coupled enzyme counterscreen, NADH absorbance; in the data active means inhibition above about 30%;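 further: 0% = DMSO wells and 100% = wells lacking the enzyme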
TcdB GH inh – TcdB glycohydrolase inhibitors, primary screen, biochemical, single point, plate reader | inhibition, % at 9.99 µM | Toxin B (Clostridioides difficile), P18177 | 350,000 tested, 0.24% active | TcdB glycohydrolase enzymatic assay; in the data active means inhibition above about 10%
FBA Mtb inh – Mtb FBA enzyme inhibitors, primary screen, biochemical, fluorescence, strain H37Rv; inhibition, % at 1 µM; 360,000 tested, 2.3% active; Fructose-bisphosphate aldolase (Mycobacterium tuberculosis (strain ATCC 25618 / H37Rv)), …; purified M. tuberculosis FBA, fluorescence read-out; in the data active means inhibition above about 27%;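 further: 0% = vehicle and 100% = reference inhibitor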
* hit, by the source's call; . = not tested or not shown; + = active, no number. Hits are enriched below; roughly 3.2% of the tested compounds scored in any of these assays.

SMILES	Y pestis TopoI	PrPC TRFRET	GDH-TPI counter	TcdB GH inh	FBA Mtb inh
Nc1ccc(C#Cc2ccc3c(=O)c4ccccc4oc3c2)cc1	13	10	23	0	14
COc1cccc(CN(C)C[C@H]2OCc3ccccc3-c3ccccc3C(=O)N([C@H](C)CO)C[C@@H]2C)c1	.	.	.	0	.
CCc1ccc2[nH]c(O)c(N=NC3=NC(=O)CS3)c2c1	-9	-19	28	-1	0
CCn1c(C)csc1=NC(=O)c1ccccc1	-17	-3	34*	.	-8
COc1cc(/C=C2\C(=O)N(c3ccc(NC(C)=O)cc3)N=C2c2ccccc2)ccc1O	-3	13	14	-1	-4
O=C(C[C@H]1CC[C@H]2[C@@H](COC[C@@H](O)CN2CCc2ccccc2)O1)NCc1ccc(Oc2ccccc2)cc1	.	.	.	0	.
Cn1cccc1/C=N/NC(=O)C(O)c1ccccc1 (stereo unspecified)	-1	-5	31*	0	-3
CCN1[C@H](C(=O)NC2Cc3ccccc3C2)[C@@H](CO)[C@@H]2Cn3c(cccc3=O)[C@@H]21	.	.	.	0	.
C[C@@H]1CN([C@@H](C)CO)S(=O)(=O)c2ccc(-c3cncnc3)cc2O[C@@H]1CN(C)C(=O)C1CCCCC1	.	.	.	0	.
O=C(N[C@H]1CC[C@@H](CCNC(=O)c2cnccn2)O[C@@H]1CO)c1ccc2c(c1)OCO2	.	.	.	0	.
CN(CC(=O)Nc1ccccc1Oc1ccccc1)Cc1ccccc1F	60*	2	-6	.	-2
C[C@@H]1CCCCO[C@H](CN(C)C(=O)Nc2ccc3c(c2)OCO3)[C@H](C)CN([C@@H](C)CO)C(=O)c2cc(NS(=O)(=O)c3cn(C)cn3)ccc2O1	.	.	.	1	.
O=C(CN1CCCC1)N/N=C/c1ccc(-c2cccc(Cl)c2)o1	-1	-8	32*	.	0
COCCn1cc(C(=O)N2CCC(C)CC2)c2c3ccccc3n(C)c2c1=O	29	-6	-3	.	43*
O=C(COc1ccc2ccc(=O)oc2c1)NC(Cc1ccc(Cl)cc1)C(=O)O (stereo unspecified)	1	-4	14	1	18
COc1ccc2nc(COC(=O)c3ccco3)c(C(C)=O)[n+]([O-])c2c1	6	-5	5	.	7
CCNC(=O)C[C@@H]1CC[C@H]2[C@@H](COc3ccc(NC(C)=O)cc3C(=O)N2C)O1	.	.	.	16*	.
O=C(CN1CCOCC1)N1[C@@H](CO)[C@@H]2c3ccccc3NC[C@@H]21	.	.	.	0	.
O=c1c(OCc2ccccc2)cccn1Cc1ccccc1	-3	5	1	2	1
CN(C)c1ccc(/C=C2/C(=N\O)C3CCN2CC3)cc1	-16	5	52*	-9	1
CC(C)C#Cc1cnc2c(c1)C(=O)N([C@@H](C)CO)C[C@H](C)[C@H](CN(C)C(=O)Cc1ccccn1)O2	.	.	.	0	.
C[C@H]1CN([C@@H](C)CO)C(=O)CCCn2cc(nn2)CO[C@H]1CN(C)S(=O)(=O)c1ccc(-c2ccccc2)cc1	.	.	.	1	.
Cc1ccc(CNc2oc(-c3cccs3)nc2C#N)cc1	0	2	7	.	+
COc1ccc(-c2ccc(C(=S)N3CCN(C(C)=O)CC3)o2)cc1	5	5	32*	.	7
COc1ccc(C#Cc2c(-c3ccsc3)oc3ccc(N4CCOCC4)cc23)cc1	-6	-6	33*	0	27
SMILES	Y pestis TopoI	PrPC TRFRET	GDH-TPI counter	TcdB GH inh	FBA Mtb inh
Cc1cc(C)c(C#N)c(N2CCN(c3ccc(F)cc3)CC2)n1	8	-2	-5	-1	-1
O=C(/C=C/c1ccc(F)cc1)OCC(=O)c1ccc[nH]1	8	0	-5	2	2
C[C@H]1CN([C@@H](C)CO)S(=O)(=O)c2ccc(-c3ccncc3)cc2O[C@H]1CN(C)Cc1ccc(Oc2ccccc2)cc1	.	.	.	12*	.
CCCc1cc(=O)oc2c3c(cc(OCC(=O)NCc4ccccn4)c12)OC(C)(C)CC3	27	0	18	.	192*
COCCCn1c(C(=O)N2CC(C)OC(C)C2)cc2c(=O)n3ccccc3nc21 (stereo unspecified)	5	-2	18	0	+
Cc1ccc(CNC(=O)c2c(-c3ccccc3)sc3ccccc23)o1	48	-31	13	1	-1
CCCc1cc(=O)oc2c3c(cc(OCC(=O)NCc4ccncc4)c12)OC(C)(C)CC3	19	6	25	-1	+
Cc1cc(N2CCN(C(=O)c3cccs3)CC2)c(F)cc1[N+](=O)[O-]	-4	-4	38*	-3	-4
C[C@@H]1CN([C@H](C)CO)S(=O)(=O)c2ccc(-c3ccccc3F)cc2O[C@H]1CN(C)C(=O)C1CC1	.	.	.	-1	.
O=C(N/N=C/c1ccc(O)c(O)c1O)/C(=C/c1ccc([N+](=O)[O-])cc1)NC(=O)c1ccccc1	-26	-12	37*	.	-10
COc1cccc(/C=N/NC(=O)c2ccc(=O)[nH]n2)c1O	2	-4	31*	-2	3
CC1CCCCN1Cc1c(O)ccc2c(=O)c(-c3nc4ccccc4s3)c(N)oc12 (stereo unspecified)	21	6	61*	5	21
C[C@H](CO)N1C[C@H](C)[C@@H](CN(C)Cc2ccc(Oc3ccccc3)cc2)Oc2ccc(NC(=O)c3ccncc3)cc2C1=O	.	.	.	0	.
CN1CCN(Cc2cc(=O)oc3cc4c(cc23)CCC4)CC1	-10	-9	13	.	2
O=C1CC2(CCN(C(=O)COc3ccccc3)CC2)Oc2ccccc21	19	-7	8	-1	7
CN(C)c1ccc(/C=N/NC(=O)CCCCCNC(=O)c2ccccc2)cc1	19	-6	58*	0	17
CC(C)NC(=O)N(C)C[C@@H]1OCCCC[C@@H](C)Oc2ccc(NC(=O)CCCN(C)C)cc2C(=O)N([C@H](C)CO)C[C@H]1C	.	.	.	1	.
O=C1OC(c2ccc(Cl)cc2)=N/C1=C\N1CC2CC(C1)c1cccc(=O)n1C2 (stereo unspecified)	14	-6	60*	0	2
COc1ccc(-c2ccc3c(c2)O[C@@H](CN(C)C(C)=O)[C@H](C)CN([C@@H](C)CO)S3(=O)=O)cc1	.	.	.	1	.
COC(=O)c1cc2c(s1)-c1ccccc1CC2	0	-4	6	.	94*
Cc1cc2nc(/C=C/c3cccnc3)[nH]c2cc1C	-5	-1	45*	2	+
O=C(CN1C(=O)S/C(=C\c2ccccc2)C1=O)NC1CCS(=O)(=O)C1 (stereo unspecified)	2	-20	29	1	2
C/C(=N/NC(=O)c1ccccn1)c1ccc(O)cc1	-2	-11	32*	-13	0
CC1(C)CC(=O)C(C=Nc2ccc3c(c2)OCO3)=C(O)C1	0	3	54*	.	1
CCc1c(C)c2cc(Cl)c(O)c(CN3CCCCC3)c2oc1=O	9	-2	2	.	+
CCOc1ccc(N2C(=O)CC(N3CCN(c4ccc(C(=O)c5ccncc5)cc4)CC3)C2=O)cc1 (stereo unspecified)	82*	-6	18	.	6
